# Legend:
# Conditions in all cases: concentration: 1 μM, replicates: in singlicate; n = 1
# [1] = tested on: CAMK2G
# [2] = tested on: CAMK4
# [3] = tested on: CAMKK1
# [4] = tested on: CAMKK2
# [5] = tested on: CASK
# [6] = tested on: T1, CDC2L1
# T1 construct: gene CDK11B
# [7] = tested on: CDC2L2
# [8] = tested on: T2, CDC2L5
# T2 construct: gene CDK13
# [9] = tested on: T3, CDK11
# T3 construct: gene CDK19
# [10] = tested on: CDK2
# 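Further: KINOMEscan kinase panel screen.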
compound,measurement,setting,value
COc1cc2ncn(-c3cc(OCc4ccncc4)c(C(N)=O)s3)c2cc1OC [GSK336313],%Inh,[1],18%
same,%Inh,[2],0%
same,%Inh,[3],0%
same,%Inh,[4],22%
same,%Inh,[5],7%
same,%Inh,[6],0%
same,%Inh,[7],23%
same,%Inh,[8],0%
same,%Inh,[9],0%
same,%Inh,[10],0%
COc1cc2nccc(Nc3cccc(Oc4ccccc4)c3)c2cc1OC.Cl [GW284543],%Inh,[1],19%
same,%Inh,[2],0%
same,%Inh,[3],8%
same,%Inh,[4],19%
same,%Inh,[5],1%
same,%Inh,[6],0%
same,%Inh,[7],11%
same,%Inh,[8],0%
same,%Inh,[9],0%
same,%Inh,[10],0%
CCn1c(-c2nonc2N)nc2ccccc21 [SB-693162/GW549034],%Inh,[1],1%
same,%Inh,[2],0%
same,%Inh,[3],9%
same,%Inh,[4],0%
same,%Inh,[5],0%
same,%Inh,[6],0%
same,%Inh,[7],29%
same,%Inh,[8],0%
same,%Inh,[9],11%
same,%Inh,[10],0%
Nc1ncnc2c1ncn2-c1cccc(F)c1 [SKF-97560],%Inh,[1],0%
same,%Inh,[2],0%
same,%Inh,[3],0%
same,%Inh,[4],0%
same,%Inh,[5],47%
same,%Inh,[6],1%
same,%Inh,[7],15%
same,%Inh,[8],23%
same,%Inh,[9],0%
same,%Inh,[10],0%
CCC(=O)c1c(-c2ccccc2)c2cc(Cl)ccc2c(=O)n1Cc1cc(C(=O)NC2CC2)n(C)n1,%Inh,[1],6%
same,%Inh,[2],0%
same,%Inh,[3],2%
same,%Inh,[4],15%
same,%Inh,[5],0%
same,%Inh,[6],4%
same,%Inh,[7],0%
same,%Inh,[8],0%
same,%Inh,[9],3%
same,%Inh,[10],0%
Nc1ncnc2c1ncn2-c1cccc2ccccc12 [SKF-97184],%Inh,[1],0%
same,%Inh,[2],38%
same,%Inh,[3],0%
same,%Inh,[4],0%
same,%Inh,[5],22%
same,%Inh,[6],0%
same,%Inh,[7],11%
same,%Inh,[8],26%
same,%Inh,[9],23%
same,%Inh,[10],0%
COc1ccc(CNC(=O)NC2CCN(c3ccnc(Nc4ccc(F)cc4)n3)C2)cc1 (centres unmarked) [GSK1379706],%Inh,[1],38%
same,%Inh,[2],0%
same,%Inh,[3],17%
same,%Inh,[4],26%
same,%Inh,[5],19%
same,%Inh,[6],2%
same,%Inh,[7],0%
same,%Inh,[8],0%
same,%Inh,[9],22%
same,%Inh,[10],3%
CCc1nc(-c2cccc(C)c2)c(-c2ccncc2)s1,%Inh,[1],0%
same,%Inh,[2],0%
same,%Inh,[3],0%
same,%Inh,[4],0%
same,%Inh,[5],0%
same,%Inh,[6],0%
same,%Inh,[7],3%
same,%Inh,[8],0%
same,%Inh,[9],0%
same,%Inh,[10],0%
CCn1c(-c2ccoc2)nc2cnccc21 [SB-733887],%Inh,[1],6%
same,%Inh,[2],0%
same,%Inh,[3],4%
same,%Inh,[4],4%
same,%Inh,[5],3%
same,%Inh,[6],0%
same,%Inh,[7],6%
same,%Inh,[8],0%
same,%Inh,[9],0%
same,%Inh,[10],4%
COc1ccc(-c2coc3ccc(-c4nnc(SCc5cccc(C#N)c5)o4)cc23)cc1,%Inh,[1],0%
same,%Inh,[2],0%
same,%Inh,[3],0%
same,%Inh,[4],0%
same,%Inh,[5],8%
same,%Inh,[6],0%
same,%Inh,[7],10%
same,%Inh,[8],0%
same,%Inh,[9],0%
same,%Inh,[10],6%
COc1cc(OC)cc(-c2cc3cnc(N)nc3nc2NC(=O)NC(C)(C)C)c1,%Inh,[1],23%
same,%Inh,[2],0%
same,%Inh,[3],16%
same,%Inh,[4],29%
same,%Inh,[5],0%
same,%Inh,[6],2%
same,%Inh,[7],0%
same,%Inh,[8],0%
same,%Inh,[9],0%
same,%Inh,[10],0%
O=C(NCCNc1ccnc(Nc2ccc(F)cc2)n1)Nc1ccc2c(c1)OCO2 [GSK1379882],%Inh,[1],21%
same,%Inh,[2],0%
same,%Inh,[3],10%
same,%Inh,[4],15%
same,%Inh,[5],18%
same,%Inh,[6],9%
same,%Inh,[7],20%
same,%Inh,[8],0%
same,%Inh,[9],10%
same,%Inh,[10],0%
COc1cc(Nc2nccc(N3CCC(NC(=O)C4COc5ccccc5O4)C3)n2)cc(OC)c1OC (centres unmarked) [GSK1379761],%Inh,[1],26%
same,%Inh,[2],0%
same,%Inh,[3],20%
same,%Inh,[4],14%
same,%Inh,[5],0%
same,%Inh,[6],0%
same,%Inh,[7],4%
same,%Inh,[8],0%
same,%Inh,[9],7%
same,%Inh,[10],0%
COc1cc2nccc(Nc3ccc(OCc4ccc(NC(C)=O)cc4)cc3)c2cc1OC.Cl [GW440135],%Inh,[1],9%
same,%Inh,[2],0%
same,%Inh,[3],11%
same,%Inh,[4],1%
same,%Inh,[5],0%
same,%Inh,[6],0%
same,%Inh,[7],0%
same,%Inh,[8],0%
same,%Inh,[9],34%
same,%Inh,[10],0%
Cc1cc(Nc2nc(-c3cccc(C)n3)nc3ccccc23)ccn1 [GW872411],%Inh,[1],0%
same,%Inh,[2],0%
same,%Inh,[3],0%
same,%Inh,[4],0%
same,%Inh,[5],7%
same,%Inh,[6],0%
same,%Inh,[7],0%
same,%Inh,[8],0%
same,%Inh,[9],0%
same,%Inh,[10],0%
COc1ccc(-n2cnc3c(N)ncnc32)cc1 [SKF-97236],%Inh,[1],6%
same,%Inh,[2],12%
same,%Inh,[3],0%
same,%Inh,[4],0%
same,%Inh,[5],0%
same,%Inh,[6],0%
same,%Inh,[7],0%
same,%Inh,[8],4%
same,%Inh,[9],0%
same,%Inh,[10],19%
Cc1nnc(-c2ccc3ncn(-c4ccc(S(C)=O)cc4)c3c2)o1 (centres unmarked),%Inh,[1],0%
same,%Inh,[2],0%
same,%Inh,[3],0%
same,%Inh,[4],0%
same,%Inh,[5],0%
same,%Inh,[6],0%
same,%Inh,[7],10%
same,%Inh,[8],0%
same,%Inh,[9],0%
same,%Inh,[10],0%
Nc1nc(N)c2nc(-c3ccccc3)[nH]c2n1 [SKF-12778],%Inh,[1],4%
same,%Inh,[2],0%
same,%Inh,[3],6%
same,%Inh,[4],0%
same,%Inh,[5],0%
same,%Inh,[6],0%
same,%Inh,[7],0%
same,%Inh,[8],5%
same,%Inh,[9],0%
same,%Inh,[10],0%
CCCC(=O)Nc1n[nH]c2ncc(-c3cccc4ccccc34)cc12 [SB-642057],%Inh,[1],28%
same,%Inh,[2],22%
same,%Inh,[3],20%
same,%Inh,[4],30%
same,%Inh,[5],34%
same,%Inh,[6],0%
same,%Inh,[7],1%
same,%Inh,[8],0%
same,%Inh,[9],0%
same,%Inh,[10],56%
COc1ccc(-c2cc3c(C)nc(N)nc3n([C@H]3CC[C@H](O)CC3)c2=O)cn1,%Inh,[1],0%
same,%Inh,[2],0%
same,%Inh,[3],0%
same,%Inh,[4],0%
same,%Inh,[5],0%
same,%Inh,[6],0%
same,%Inh,[7],0%
same,%Inh,[8],0%
same,%Inh,[9],0%
same,%Inh,[10],0%
CN(C)c1cc(-c2ccc3c(N)n[nH]c3c2)nc(N)n1 [GSK2219329],%Inh,[1],19%
same,%Inh,[2],0%
same,%Inh,[3],0%
same,%Inh,[4],9%
same,%Inh,[5],0%
same,%Inh,[6],0%
same,%Inh,[7],22%
same,%Inh,[8],0%
same,%Inh,[9],0%
same,%Inh,[10],10%
COc1cccc(C2=C(Nc3cccc(C(=O)O)c3)C(=O)NC2=O)c1 [SB-390770],%Inh,[1],14%
same,%Inh,[2],0%
same,%Inh,[3],1%
same,%Inh,[4],14%
same,%Inh,[5],13%
same,%Inh,[6],0%
same,%Inh,[7],0%
same,%Inh,[8],0%
same,%Inh,[9],0%
same,%Inh,[10],15%
Cc1ccc(Oc2ccc(Nc3ncnc4cc[nH]c34)cc2C)cn1,%Inh,[1],15%
same,%Inh,[2],0%
same,%Inh,[3],9%
same,%Inh,[4],5%
same,%Inh,[5],0%
same,%Inh,[6],0%
same,%Inh,[7],7%
same,%Inh,[8],0%
same,%Inh,[9],19%
same,%Inh,[10],0%
Nc1ncnc2c1ncn2-c1ccc(Cl)cc1 [AH2635],%Inh,[1],13%
same,%Inh,[2],0%
same,%Inh,[3],0%
same,%Inh,[4],10%
same,%Inh,[5],0%
same,%Inh,[6],0%
same,%Inh,[7],28%
same,%Inh,[8],0%
same,%Inh,[9],0%
same,%Inh,[10],0%
Cn1c(=O)c(F)c(Nc2ccc(I)cc2F)c2c(=O)n(OC[C@H](O)CO)cnc21,%Inh,[1],34%
same,%Inh,[2],22%
same,%Inh,[3],24%
same,%Inh,[4],33%
same,%Inh,[5],0%
same,%Inh,[6],14%
same,%Inh,[7],15%
same,%Inh,[8],13%
same,%Inh,[9],0%
same,%Inh,[10],0%
COc1cc2ncn(-c3cc(OCCCc4ccccc4)c(C(N)=O)s3)c2cc1OC [GSK205189],%Inh,[1],29%
same,%Inh,[2],0%
same,%Inh,[3],3%
same,%Inh,[4],17%
same,%Inh,[5],52%
same,%Inh,[6],0%
same,%Inh,[7],3%
same,%Inh,[8],0%
same,%Inh,[9],0%
same,%Inh,[10],0%
CCC(=O)c1c(-c2ccccc2)c2cc(Cl)ccc2c(=O)n1Cc1cc(S(C)(=O)=O)n(CC(N)=O)n1,%Inh,[1],0%
same,%Inh,[2],0%
same,%Inh,[3],0%
same,%Inh,[4],0%
same,%Inh,[5],0%
same,%Inh,[6],0%
same,%Inh,[7],6%
same,%Inh,[8],0%
same,%Inh,[9],0%
same,%Inh,[10],0%
O=C(Nc1n[nH]c2nc(-c3ccccc3)c(Br)cc12)C1CC1 [SB-708998],%Inh,[1],4%
same,%Inh,[2],0%
same,%Inh,[3],0%
same,%Inh,[4],0%
same,%Inh,[5],0%
same,%Inh,[6],0%
same,%Inh,[7],0%
same,%Inh,[8],0%
same,%Inh,[9],0%
same,%Inh,[10],0%
O=C(NCc1cccs1)c1cc(C(=O)c2c(Cl)cccc2Cl)c[nH]1 [GW823670],%Inh,[1],0%
same,%Inh,[2],15%
same,%Inh,[3],0%
same,%Inh,[4],0%
same,%Inh,[5],5%
same,%Inh,[6],0%
same,%Inh,[7],0%
same,%Inh,[8],0%
same,%Inh,[9],14%
same,%Inh,[10],0%
Cc1nc(N(C)[C@H]2CN(C(=O)CC#N)CC[C@H]2C)c2cc[nH]c2n1,%Inh,[1],12%
same,%Inh,[2],6%
same,%Inh,[3],7%
same,%Inh,[4],4%
same,%Inh,[5],15%
same,%Inh,[6],0%
same,%Inh,[7],0%
same,%Inh,[8],0%
same,%Inh,[9],0%
same,%Inh,[10],0%
Nc1n[nH]c2nnc(-c3ccccc3)c(-c3ccccc3)c12 [GW554060],%Inh,[1],17%
same,%Inh,[2],0%
same,%Inh,[3],13%
same,%Inh,[4],11%
same,%Inh,[5],71%
same,%Inh,[6],0%
same,%Inh,[7],0%
same,%Inh,[8],0%
same,%Inh,[9],0%
same,%Inh,[10],0%
CCS(=O)(=O)c1ccc(OC)c(Nc2ncc(-c3ccc(F)cc3)o2)c1.Cl [GW591947],%Inh,[1],21%
same,%Inh,[2],0%
same,%Inh,[3],1%
same,%Inh,[4],12%
same,%Inh,[5],3%
same,%Inh,[6],0%
same,%Inh,[7],0%
same,%Inh,[8],0%
same,%Inh,[9],19%
same,%Inh,[10],0%
Nc1nccc2scc(-c3ccc4c(c3)CCN4C(=O)Cc3ccccc3)c12 [GSK2576924],%Inh,[1],0%
same,%Inh,[2],3%
same,%Inh,[3],0%
same,%Inh,[4],7%
same,%Inh,[5],15%
same,%Inh,[6],8%
same,%Inh,[7],16%
same,%Inh,[8],0%
same,%Inh,[9],57%
same,%Inh,[10],0%
COC(=O)c1c(-c2ccccc2)c2cc(Br)ccc2c(=O)n1Cc1ccc(NC(=O)CCC(=O)O)cc1,%Inh,[1],8%
same,%Inh,[2],0%
same,%Inh,[3],0%
same,%Inh,[4],0%
same,%Inh,[5],0%
same,%Inh,[6],16%
same,%Inh,[7],0%
same,%Inh,[8],13%
same,%Inh,[9],7%
same,%Inh,[10],4%
O=C(Nc1n[nH]c2nc(-c3ccccc3)c(Cl)cc12)C1CC1 [SB-734909],%Inh,[1],0%
same,%Inh,[2],0%
same,%Inh,[3],0%
same,%Inh,[4],1%
same,%Inh,[5],35%
same,%Inh,[6],0%
same,%Inh,[7],18%
same,%Inh,[8],0%
same,%Inh,[9],0%
same,%Inh,[10],2%
